# Assay results reported in PubChem BioAssay (NCI).
# About 79,000 compounds went through this panel and 15% of them were active in at least one assay; those are over-represented in the sample as a whole. Unmarked numbers belong to inactive results. Active and inactive are the calls of the source. Cut-off read from the data, not from the text of the source: active = growth inhibition above about 70%; inactive = the rest.
# Assay: NCI Yeast Anticancer Drug Screen. Data for the rad50 strain (AID 155);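 note: 0% = growth of vehicle-only cultures of the same strain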
# Details: S. cerevisiae rad50 strain growth inhibition; at 50.0 µM; hits give high values
# Method in brief: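 Cells are treated with compound, grown, and their growth is then scored against vehicle-only cultures of the same repair-deficient yeast strain.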
row,Structure (SMILES),growth inhibition
1,O=C(CC(=O)N1N=C(N(c2ccccc2)c2ccccc2)CC1c1ccccc1)Nc1ccccc1 (stereo not given),17.1%
2,NS(=O)(=O)c1ccc(NC(=O)Nc2cccc(Cl)c2)cc1,1.35%
3,[O-][N+]1=C(c2ccccc2)C(c2ccccc2)C(c2ccccc2)O1 (stereo not given),-13.4%
4,O=[N+]([O-])c1ccc(F)cc1,-1.3%
5,COc1cc(C)c(C#N)c(OC)n1,19.4%
6,Clc1cc(Cl)c(SSc2cc(Cl)c(Cl)cc2Cl)cc1Cl,-11.6%
7,COc1cc2nccnc2c(N)c1OC,14.6%
8,O=C1c2ccccc2C(c2ccccc2)C1c1ccccc1 (stereo not given),22.8%
9,Cc1nc2c(=O)[nH]c(=S)[nH]c2[nH]c1=O,-15.2%
10,N#CCCCCCCC(N)=O,4.4%
11,O=C(NNc1c(F)c(F)c(C(F)(F)F)c(F)c1F)c1ccccc1,3.55%
12,CCCCCCCCCCCCCCNC(=O)C(C)O (stereo not given),2%
13,NC(=O)Cc1nc(O)cc(=O)[nH]1,-8.45%
14,COc1cc(/C=N\N=C(/C)c2ccc(C)cc2C)cc(OC)c1OC,21.4%
15,CSCNC(=S)Nc1ccc(Cl)c(Cl)c1,59.2%
16,Brc1ccc(Nc2ccc(Br)cc2Br)c(Br)c1,28.2%
17,O=c1cc(-c2ccc(O)cc2)oc2cc(O)cc(O)c12,5.85%
18,O=C1CCCCCCCCCCC1Cc1cc(O)c(CC2CCCCCCCCCCC2=O)cc1O (stereo not given),-1.2%
19,Nc1nc(=S)c2[nH]cnc2[nH]1,-19.6%
20,CC(=O)NO,22.1%

row,Structure (SMILES),growth inhibition
1,CC1(C)Cc2ccccc2C(C)(Cl)C(=O)N1 (stereo not given),-10.8%
2,Cc1ccc(C2(C)CC[C@@H]3C[C@@]32C)c(O)c1 (stereo not given in full),91.2% (active)
3,CCN(CC)C1Oc2cc3c(cc2C(c2cc(OC)c(O)c(OC)c2)C1C)OCO3 (stereo not given),-14.6%
4,NOCc1ccc(OCc2ccccc2)cc1,5.75%
5,CCC(=O)NN(C(C)=O)c1ccccc1,10.3%
6,Cc1[nH]c(=O)[nH]c(=O)c1C,4.05%
7,COc1ccc(/C=C/C(=O)C(C)(C)CN2CCCCC2)cc1,39.9%
8,C(=N\OCCc1ccccc1)/c1ccccn1,-14.7%
9,CCOC(=O)C(C(=O)c1cccnc1)C(C(=O)OCC)C(=O)c1cccnc1 (stereo not given),5.1%
10,CCCCCCCCCCCCCCCCCC1=NCC(C)O1 (stereo not given),4.6%
11,CC(O)c1ccc2c(c1)Nc1ccccc1S2 (stereo not given),-6.95%
12,Cc1nn(C)c(C#N)c1[N+](=O)[O-],-7.05%
13,CCC(C)NC(=O)c1ccccc1C (stereo not given),6.25%
14,CSC(=S)Nc1cc(C)cc(C)n1,29.8%
15,COc1cc2c(cc1OC)C(=O)C1(CO)COC(=O)C1C2 (stereo not given),-7.7%
16,CC(=O)Nc1nc(C)c(CC/C=C/c2ccc([N+](=O)[O-])cc2)c(Cl)n1,8.9%
17,CC(=O)N/N=C1\NN(C(C)=O)C2(S1)C(=O)Nc1ccccc12 (stereo not given),7.7%
18,O=C(O)C(=Cc1cccc2ccc3ccccc3c12)C(=O)O,-8.7%
19,COC(=O)c1ccc(OC(=O)Nc2ccc(Br)cc2)cc1,11.3%
20,O=C(Nc1ccccc1Cl)c1ccc(Cl)cc1,4.75%

# Assay: NCI Yeast Anticancer Drug Screen. Data for the mec2-1 strain (AID 157)
# Details: S. cerevisiae mec2-1 strain, at 50.0 µM, hits give high values
# Method in brief: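 Mutant yeast (mec2-1) grown with compound; growth inhibition relative to vehicle control reported.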
row,Structure (SMILES),growth inhibition
1,O=C(CC(=O)N1N=C(N(c2ccccc2)c2ccccc2)CC1c1ccccc1)Nc1ccccc1 (stereo not given),6.4%
2,NS(=O)(=O)c1ccc(NC(=O)Nc2cccc(Cl)c2)cc1,12.6%
3,[O-][N+]1=C(c2ccccc2)C(c2ccccc2)C(c2ccccc2)O1 (stereo not given),1.05%
4,O=[N+]([O-])c1ccc(F)cc1,5.25%
5,COc1cc(C)c(C#N)c(OC)n1,-7.8%
6,Clc1cc(Cl)c(SSc2cc(Cl)c(Cl)cc2Cl)cc1Cl,1.15%
7,COc1cc2nccnc2c(N)c1OC,7.65%
8,O=C1c2ccccc2C(c2ccccc2)C1c1ccccc1 (stereo not given),15.9%
9,Cc1nc2c(=O)[nH]c(=S)[nH]c2[nH]c1=O,-28%
10,N#CCCCCCCC(N)=O,-0.9%
11,O=C(NNc1c(F)c(F)c(C(F)(F)F)c(F)c1F)c1ccccc1,-19.1%
12,CCCCCCCCCCCCCCNC(=O)C(C)O (stereo not given),-23.8%
13,NC(=O)Cc1nc(O)cc(=O)[nH]1,-9.1%
14,COc1cc(/C=N\N=C(/C)c2ccc(C)cc2C)cc(OC)c1OC,23.1%
15,CSCNC(=S)Nc1ccc(Cl)c(Cl)c1,45%
16,Brc1ccc(Nc2ccc(Br)cc2Br)c(Br)c1,23.1%
17,O=c1cc(-c2ccc(O)cc2)oc2cc(O)cc(O)c12,-5.65%
18,O=C1CCCCCCCCCCC1Cc1cc(O)c(CC2CCCCCCCCCCC2=O)cc1O (stereo not given),3%
19,Nc1nc(=S)c2[nH]cnc2[nH]1,-4.95%
20,CC(=O)NO,-4.05%

row,Structure (SMILES),growth inhibition
1,CC1(C)Cc2ccccc2C(C)(Cl)C(=O)N1 (stereo not given),0.3%
2,Cc1ccc(C2(C)CC[C@@H]3C[C@@]32C)c(O)c1 (stereo not given in full),93.8% (active)
3,CCN(CC)C1Oc2cc3c(cc2C(c2cc(OC)c(O)c(OC)c2)C1C)OCO3 (stereo not given),-23.9%
4,NOCc1ccc(OCc2ccccc2)cc1,7.3%
5,CCC(=O)NN(C(C)=O)c1ccccc1,-21.4%
6,Cc1[nH]c(=O)[nH]c(=O)c1C,-36.1%
7,COc1ccc(/C=C/C(=O)C(C)(C)CN2CCCCC2)cc1,24.9%
8,C(=N\OCCc1ccccc1)/c1ccccn1,-33.1%
9,CCOC(=O)C(C(=O)c1cccnc1)C(C(=O)OCC)C(=O)c1cccnc1 (stereo not given),20.9%
10,CCCCCCCCCCCCCCCCCC1=NCC(C)O1 (stereo not given),-14%
11,CC(O)c1ccc2c(c1)Nc1ccccc1S2 (stereo not given),-21.9%
12,Cc1nn(C)c(C#N)c1[N+](=O)[O-],-30.3%
13,CCC(C)NC(=O)c1ccccc1C (stereo not given),-2.75%
14,CSC(=S)Nc1cc(C)cc(C)n1,17.7%
15,COc1cc2c(cc1OC)C(=O)C1(CO)COC(=O)C1C2 (stereo not given),-19%
16,CC(=O)Nc1nc(C)c(CC/C=C/c2ccc([N+](=O)[O-])cc2)c(Cl)n1,32.9%
17,CC(=O)N/N=C1\NN(C(C)=O)C2(S1)C(=O)Nc1ccccc12 (stereo not given),52%
18,O=C(O)C(=Cc1cccc2ccc3ccccc3c12)C(=O)O,-17.2%
19,COC(=O)c1ccc(OC(=O)Nc2ccc(Br)cc2)cc1,26.4%
20,O=C(Nc1ccccc1Cl)c1ccc(Cl)cc1,14.9%
